Measurements: PubChem BioAssay (EPA / NIEHS)
Calls of active or inactive are those of the source. How the source made its calls: active means hit-call score of the fitted dose curve at least 0.9, where 1 is the maximum; inactive means score below 0.9.

Key:
Settings in all cases: mRNA level, 48 h; actives raise or lower the signal
[1] = read-out: Alkaline Phosphatase, Placental (ALPP) gene, ALPP (gene 250); experiment: LTEA_HepaRG_ALPP: Life Technologies and Expression Analysis (LTEA) Assay for Alkaline Phosphatase, Placental (ALPP) gene using HepaRG (AID 2283468);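 on AC50: differentiated human HepaRG liver cells in serum-free induction medium; ALPP transcript by TaqMan qRT-PCR normalized to ACTB GAPDH and POLR2A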
Procedure, shortened: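 HepaRG, 48 h plating then 48 h dosing, serum-free induction medium, 0.5% DMSO. 8 conc, half-log, max 100 uM, duplicates. Endpoint: ALPP transcript by qRT-PCR, housekeeping-normalized; gain or loss fitted vs DMSO.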

[2] = read-out: Bcl-2 (BAD) gene, BAD (gene 572); experiment: LTEA_HepaRG_BAD: Life Technologies and Expression Analysis (LTEA) Assay for Bcl-2 (BAD) gene using HepaRG (AID 2283469)
Procedure, shortened: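 Activity values reflect up- or down-regulation of BAD mRNA in human HepaRG hepatic cells treated 48 h in serum-free medium, with eight-point half-log dosing capped at 100 uM and 0.5% DMSO vehicle.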

[3] = read-out: Bcl-2 (BAX) gene, BAX (gene 581); experiment: LTEA_HepaRG_BAX: Life Technologies and Expression Analysis (LTEA) Assay for Bcl-2 (BAX) gene using HepaRG (AID 2283470)
Procedure, shortened: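 Cells were thawed, plated for 48 h, moved to serum-free induction medium and dosed for 48 h (highest concentration 100 uM, half-log steps, 0.5% DMSO). Total RNA was then analysed for BAX expression by qRT-PCR.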

[4] = read-out: adenosine kinase (ADK) gene, ADK (gene 132); experiment: LTEA_HepaRG_ADK: Life Technologies and Expression Analysis (LTEA) Assay for adenosine kinase (ADK) gene using HepaRG (AID 2283471)
Procedure, shortened: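 Differentiated HepaRG cells dosed 48 h in serum-free induction medium, 0.5% DMSO vehicle, eight half-log concentrations from 100 uM, in duplicate. ADK mRNA by TaqMan qRT-PCR normalised to ACTB, GAPDH, POLR2A; bidirectional fit versus DMSO.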

BCL2L11 (gene 10018) = experiment: LTEA_HepaRG_BCL2L11: Life Technologies and Expression Analysis (LTEA) Assay for Bcl-2 (BCL2L11) gene using HepaRG (AID 2283473)
Procedure, shortened: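 Read-out is BCL2L11 transcript level by qRT-PCR, normalized to three housekeeping genes and fitted bidirectionally against 0.5% DMSO vehicle. HepaRG cells received chemicals for 48 h in serum-free induction medium, 100 uM down in half-log dilutions.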

[5] = read-out: Apolipoprotein A-V (APOA5) gene, APOA5 (gene 116519); experiment: LTEA_HepaRG_APOA5: Life Technologies and Expression Analysis (LTEA) Assay for Apolipoprotein A-V (APOA5) gene using HepaRG (AID 2283474)
Procedure, shortened: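 Readout is APOA5 transcript level by qRT-PCR on Fluidigm dynamic arrays, normalized to three housekeeping genes. HepaRG cultures received chemicals for 48 h at up to 100 uM (half-log steps, 0.5% DMSO), with gain or loss scored relative to DMSO.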

[6] = read-out: Apoptosis regulator Bcl-2 (Homo sapiens) (UniProt P10415); experiment: LTEA_HepaRG_BCL2: Life Technologies and Expression Analysis (LTEA) Assay for Bcl-2 gene using HepaRG (AID 2283475)
Procedure, shortened: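 Plated human HepaRG cells are exposed to test chemicals for 48 h across eight concentrations from 100 uM downward in half-log steps (0.5% DMSO). BCL2 expression is then measured by qRT-PCR with housekeeping normalisation and fitted bidirectionally against vehicle.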

[7] = read-out: Bcl-2 (BID) gene, BID (gene 637); experiment: LTEA_HepaRG_BID: Life Technologies and Expression Analysis (LTEA) Assay for Bcl-2 (BID) gene using HepaRG (AID 2283476)
Procedure, shortened: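 Cells are plated, cultured 48 h, switched to serum-free induction medium, then dosed 48 h (100 uM top, half-log steps, 0.5% DMSO). RNA is isolated and BID expression read by qRT-PCR.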

Caspase-3 (Homo sapiens) = Caspase-3 (Homo sapiens) (UniProt P42574); experiment: LTEA_HepaRG_CASP3: Life Technologies and Expression Analysis (LTEA) Assay for cysteine-aspartic acid protease (CASP3) using HepaRG (AID 2283477)
Procedure, shortened: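 Read-out is CASP3 mRNA level by TaqMan qRT-PCR in human HepaRG cells after 48 h chemical exposure. Eight half-log concentrations topping at 100 uM were tested in 0.5% DMSO; gain or loss was fitted relative to DMSO.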

[8] = read-out: Alpha-fetoprotein (AFP) gene, AFP (gene 174); experiment: LTEA_HepaRG_AFP: Life Technologies and Expression Analysis (LTEA) Assay for Alpha-fetoprotein (AFP) gene using HepaRG (AID 2283472);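 on AC50: AFP transcript by TaqMan qRT-PCR normalized to ACTB GAPDH and POLR2A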
Procedure, shortened: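 Chemicals were tested on differentiated HepaRG cells for 48 hours at eight concentrations up to 100 uM, with 0.5% DMSO as vehicle. AFP expression was then quantified by qRT-PCR and analyzed for gain or loss relative to DMSO.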

Measured: AC50

Chain of Caspase-3 (Homo sapiens) (P42574 whole entry, looked up): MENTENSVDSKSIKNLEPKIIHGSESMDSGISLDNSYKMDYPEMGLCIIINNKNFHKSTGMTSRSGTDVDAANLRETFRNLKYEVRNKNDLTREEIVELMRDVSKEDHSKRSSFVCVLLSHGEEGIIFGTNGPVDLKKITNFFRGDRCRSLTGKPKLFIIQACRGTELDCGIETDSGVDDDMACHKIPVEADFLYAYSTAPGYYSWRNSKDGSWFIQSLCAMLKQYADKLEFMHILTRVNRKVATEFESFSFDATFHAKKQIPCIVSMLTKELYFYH
Chain of Apoptosis regulator Bcl-2 (Homo sapiens) (P10415 whole entry, looked up): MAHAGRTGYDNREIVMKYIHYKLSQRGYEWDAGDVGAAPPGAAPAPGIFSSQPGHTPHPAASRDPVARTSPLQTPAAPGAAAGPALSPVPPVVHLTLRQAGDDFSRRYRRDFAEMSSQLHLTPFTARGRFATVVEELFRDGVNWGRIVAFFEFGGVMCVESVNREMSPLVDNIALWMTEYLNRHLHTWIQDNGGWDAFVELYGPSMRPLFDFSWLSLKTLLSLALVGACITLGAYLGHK

CCC(=C(c1ccc(O)cc1)c1ccc(OCCN(C)C)cc1)c1ccccc1
active: [4] 75.2 µM | BCL2L11 (gene 10018) 82.9 µM | Caspase-3 (Homo sapiens) 89.8 µM
not listed: [8]
inactive: all other assays above

OCCC(F)(F)C(F)(F)C(F)(F)C(F)(F)C(F)(F)C(F)(F)C(F)(F)C(F)(F)F
not listed: [5]
inactive: all other assays above

O=C(O)c1ccccc1C(c1ccc(O)cc1)c1ccc(O)cc1
not listed: [8]
inactive: all other assays above

Cc1cc(CCN2CCN(c3nsc4ccccc34)CC2)cc2c1NC(=O)CC2(C)C
active: [1] 50 µM | [3] 93 µM | [8] 72.6 µM | [6] 68.2 µM
not listed: [5]
inactive: all other assays above

CC(C)CCCCCCOC(=O)CCCCC(=O)OCCCCCCC(C)C
not listed: [5]
inactive: all other assays above

CCC(C)(C)C1CCC(O)CC1 (stereo not drawn)
inactive: all assays above

CC(=O)CC(C)(C)O
not listed: [8]
inactive: all other assays above

CN1CCN(c2ccccc2/C=C2\SCCN(c3ccc(Cl)c(Cl)c3)C2=O)CC1
active: [1] 15.8 µM | [8] 11.5 µM | [7] 83.9 µM
not listed: [5]
inactive: all other assays above

CCCCCCCCC(=O)O
not listed: [5]
inactive: all other assays above

CCCCCCC(=O)O
inactive: all assays above

O=[N+]([O-])c1ccc(O)cc1
not listed: [5]
inactive: all other assays above

CCc1nn(C2CCCCC2)c2cc(C3(C#N)CCC(C(=O)O)CC3)ccc12 (stereo not drawn)
inactive: [2] | [4] | [7] | Caspase-3 (Homo sapiens)
active: [1] 50 µM | [3] 50 µM | BCL2L11 (gene 10018) 8.54 µM | [5] 77.4 µM | [6] 74.3 µM

c1ccc2cc3c(ccc4ccccc43)cc2c1
active: BCL2L11 (gene 10018) 7.02 µM | [5] 15.9 µM
not listed: [8]
inactive: all other assays above

Nc1cccc2c(N)cccc12
inactive: all assays above

CN1CCC[C@H]1c1cccnc1
inactive: all assays above

COCC(C)OCC(C)O (stereo not drawn)
not listed: [8]
inactive: all other assays above

Cc1cc(C)c(O)c(C)c1
not listed: [8]
inactive: all other assays above

NC(=O)N(O)[C@@H]1C=C[C@H](Oc2cccc(Oc3ccc(F)cc3)c2)C1
active: [1] 3.76 µM | [3] 64.5 µM | [8] 20.2 µM | BCL2L11 (gene 10018) 12.3 µM | [5] 37.7 µM | [6] 73.9 µM
inactive: [2] | [4] | [7] | Caspase-3 (Homo sapiens)

CC(O)CO (stereo not drawn)
not listed: [5]
inactive: all other assays above

CCCCCCCCCCCCCCCS(=O)(=O)Oc1ccccc1
not listed: [5]
inactive: all other assays above

CCCOc1sc(C(=O)N2CCC(c3cc(CN)ccc3F)CC2)c(C)c1Br
active: [7] 0.0539 µM
not listed: [5]
inactive: all other assays above

CC#C[C@]1(O)CC[C@H]2[C@@H]3CCC4=CC(=O)CCC4=C3[C@@H](c3ccc(N(C)C)cc3)C[C@@]21C
active: [1] 15.7 µM | [2] 25.4 µM | [3] 27.6 µM | [4] 80.6 µM | [8] 23.7 µM | BCL2L11 (gene 10018) 27.3 µM | [6] 19 µM | [7] 6.74 µM | Caspase-3 (Homo sapiens) 27.4 µM

CCCOC(=O)c1ccc(O)cc1
inactive: all assays above

COc1ccc([N+](=O)[O-])cc1N
not listed: [8]
inactive: all other assays above

N#C[C@@H]1CC(F)(F)CN1C(=O)CNC1CC2CCC(C1)N2c1ncccn1 (stereo partly drawn)
not listed: [5]
inactive: all other assays above

CCCCCCCCOC(=O)CCCCCCCCC(=O)OCCCCCCCC
inactive: all assays above

CC(C)(C)CC(C)(C)c1ccc(O)c(-n2nc3ccccc3n2)c1
not listed: [8]
inactive: all other assays above

CC[C@H](c1ccc(O)cc1)[C@@H](CC)c1ccc(O)cc1
active: [1] 83.6 µM | [4] 77.1 µM | BCL2L11 (gene 10018) 77.7 µM | Caspase-3 (Homo sapiens) 78.4 µM
not listed: [5]
inactive: all other assays above

CN(C)C=O
not listed: [5]
inactive: all other assays above
